Eight molecules from PubChem BioAssay (NCI) can be followed below.

This is part of a sample that, as a whole, favours compounds with a hit. Of some 83,000 tested, about 20% had one in any assay.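 Step 1: grow cells in 96-well plates. Step 2: add test compound at a single concentration. Step 3: incubate 48 h. Step 4: record percent growth.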 Unmarked numbers belong to inactive results. Active and inactive are the calls of the source. How the source made its calls: active means growth percent below 10; inactive means the rest.

Among the test systems are NCI-H23 lung; NCI-H226 lung; NCI-H322M lung; HOP-62 NSCLC; NCI-H460 lung; HOP-92 NSCLC; NCI-H522 lung; A549/ATCC NSCLC; 786-0 renal; COLO 205 colon; DU-145 prostate; K-562 leukemia; MALME-3M melanoma; MDA-MB-231 breast; RXF 393 renal; SF-268 CNS; SF-295 CNS; SF-539 CNS; UACC-257 melanoma; M14 melanoma.
Assay in all cases: NCI-60 one-dose screen, 48 h (100 = growth as untreated, 0 = no growth, -100 = all killed)
What all share (conditions): 10 µM unless noted

In the case of `C[C@@H]1N=C(c2ccc(Cl)cc2Cl)Nc2nc3ccccn3c2C1=O`, the growth was 61.4% with NCI-H23 lung; 75.7% with NCI-H226 lung; 63.7% in the assay on NCI-H322M lung; 52.6% in the assay with HOP-62 NSCLC; 18.7% with NCI-H460 lung; 55.9% in the assay on HOP-92 NSCLC. Also, the growth in the assay on NCI-H522 lung was 28.9%; in the assay with A549/ATCC NSCLC, 40.6%; in the assay on 786-0 renal, 73.2%; in the assay with COLO 205 colon, 22.3%; in the assay with DU-145 prostate it was 64.8%; with K-562 leukemia, 23.6%. For the same molecule, the growth with MALME-3M melanoma is 43.7%; with MDA-MB-231 breast it was 64.6%; in the assay on RXF 393 renal it was 80.2%; with SF-268 CNS, 58.9%; in the assay with SF-295 CNS, 14.5%; in the assay on SF-539 CNS, 53%. Moreover, the growth with UACC-257 melanoma was 52.4%; in the assay with M14 melanoma it was 31.1%.

Regarding `COc1ccccc1NC(=O)n1c(=O)cc(C)c2ccc(O)cc21`, the growth in the assay on NCI-H23 lung is 102%; in the assay with NCI-H226 lung it was 93.5%; with NCI-H322M lung it was 103%; in the assay on HOP-62 NSCLC it was 102%; in the assay on NCI-H460 lung, 111%; in the assay with HOP-92 NSCLC it was 88.9%. The growth with NCI-H522 lung was 96.2%; with A549/ATCC NSCLC, 105%; in the assay with 786-0 renal, 115%; in the assay on COLO 205 colon, 110%; in the assay with DU-145 prostate, 113%; with K-562 leukemia, 117%. In addition, the growth was 106% in the assay on MALME-3M melanoma; 106% in the assay on MDA-MB-231 breast; 94.8% in the assay on RXF 393 renal; 106% in the assay on SF-268 CNS; 101% in the assay with SF-295 CNS; 106% with SF-539 CNS. The growth in the assay on UACC-257 melanoma is 111%; in the assay on M14 melanoma it was 113%.

For the molecule `COC(=O)c1cc(-c2ccc(OC)c(OC)c2)[nH]c1N/N=C/c1c(Cl)cccc1Cl`, the growth in the assay on NCI-H23 lung is 40.7%; in the assay on NCI-H226 lung, 62.4%; with NCI-H322M lung, 55.1%; in the assay with HOP-62 NSCLC it was -7.06% (active); in the assay with NCI-H460 lung, 14.6%; in the assay with HOP-92 NSCLC it was 52.7%. The growth in the assay on NCI-H522 lung is 13.7%; in the assay with A549/ATCC NSCLC, 43%; with 786-0 renal, 8.47% (active); with COLO 205 colon it was 28%; in the assay with DU-145 prostate, 21.2%; in the assay on K-562 leukemia it was 19.9%. In addition, the growth is 46.8% in the assay on MALME-3M melanoma; 41.1% with MDA-MB-231 breast; -10.4% (active) in the assay with RXF 393 renal; 43.6% in the assay with SF-268 CNS; -0.264% (active) in the assay with SF-295 CNS; -15.2% (active) in the assay with SF-539 CNS. Besides, the growth with UACC-257 melanoma is 49.3%; with M14 melanoma, 0.331% (active).

For `O=[N+]([O-])c1ccc(Oc2cccc3c(Oc4ccc([N+](=O)[O-])cc4[N+](=O)[O-])cccc23)c([N+](=O)[O-])c1`, the growth is 75.3% in the assay on NCI-H23 lung; 83.9% with NCI-H226 lung; 92.4% in the assay with NCI-H322M lung; 79.6% in the assay on HOP-62 NSCLC; 93.4% with NCI-H460 lung; 62% in the assay with HOP-92 NSCLC. Besides, the growth was 74.6% with NCI-H522 lung; 83% in the assay with A549/ATCC NSCLC; 108% with 786-0 renal; 102% with COLO 205 colon; 107% in the assay with DU-145 prostate; 95.1% in the assay with K-562 leukemia. In addition, the growth with MALME-3M melanoma is 105%; in the assay on MDA-MB-231 breast, 63.7%; with RXF 393 renal it was 96.4%; in the assay on SF-268 CNS, 85%; in the assay with SF-295 CNS, 99.9%; in the assay with SF-539 CNS, 96.3%. The growth was 91.6% with UACC-257 melanoma and 93.3% in the assay on M14 melanoma.

For `COC(=O)[C@H](C)NC(=O)c1ccc(NC(=O)c2[nH]c(C)c(Cl)c2Cl)c(OCCN)c1`, the growth in the assay with NCI-H23 lung is 106%; with NCI-H226 lung, 112%; in the assay with NCI-H322M lung it was 101%; in the assay on HOP-62 NSCLC it was 106%; with NCI-H460 lung, 105%; in the assay on HOP-92 NSCLC, 101%. Besides, the growth was 107% with NCI-H522 lung; 98.1% with A549/ATCC NSCLC; 98.6% in the assay on 786-0 renal; 104% with COLO 205 colon; 104% with DU-145 prostate; 66.7% with K-562 leukemia. For the same molecule, the growth in the assay with MALME-3M melanoma is 113%; in the assay with MDA-MB-231 breast, 103%; in the assay with RXF 393 renal it was 115%; in the assay with SF-268 CNS it was 96.3%; with SF-295 CNS it was 102%; in the assay with SF-539 CNS, 101%. Moreover, the figures for the growth in the assay with UACC-257 melanoma and in the assay with M14 melanoma were 104% and 119%, respectively.

With `CCOC(=O)c1ccc2c(c1)[n+](=O)c(C(C)=O)c(C(F)(F)F)n2[O-]`, the growth was -16.9% (active) with NCI-H23 lung; 41.2% in the assay on NCI-H226 lung; 94.4% in the assay on NCI-H322M lung; 25.5% in the assay on HOP-62 NSCLC; -50.7% (active) in the assay with NCI-H460 lung; -29.9% (active) in the assay with HOP-92 NSCLC. Moreover, the growth with NCI-H522 lung was -83.8% (active); in the assay with A549/ATCC NSCLC, 19.2%; with 786-0 renal it was 11.4%; in the assay with COLO 205 colon, -78.3% (active); with DU-145 prostate, -88.5% (active); in the assay with K-562 leukemia it was -76.7% (active). In addition, the growth in the assay on MALME-3M melanoma is -40% (active); with MDA-MB-231 breast, 22.2%; in the assay on RXF 393 renal, 31.6%; with SF-268 CNS, -51.8% (active); in the assay with SF-295 CNS, 23%; in the assay on SF-539 CNS, 29.7%. Further, the values for the growth with UACC-257 melanoma and with M14 melanoma were -37.1% (active) and 8.64% (active), respectively.

As for `O=C(Oc1ccccc1)c1cc(O)c(O)c(O)c1`, the growth with NCI-H23 lung was 72.3%; in the assay with NCI-H226 lung it was 89.8%; with NCI-H322M lung, 54.8%; in the assay with HOP-62 NSCLC, 54.9%; in the assay on NCI-H460 lung, 28%; in the assay with HOP-92 NSCLC it was 79.6%. Besides, the growth with NCI-H522 lung is 53.3%; in the assay on A549/ATCC NSCLC, 68.9%; in the assay with 786-0 renal, 55%; in the assay on COLO 205 colon, 99.2%; in the assay with DU-145 prostate, 76.2%; in the assay on K-562 leukemia, 50.8%. In addition, the growth is 88% in the assay with MALME-3M melanoma; 63.4% with MDA-MB-231 breast; 110% with RXF 393 renal; 59.7% in the assay on SF-268 CNS; 73.5% in the assay on SF-295 CNS; 54% with SF-539 CNS. Further, the growth in the assay with UACC-257 melanoma was 112%; in the assay on M14 melanoma, 68.4%.

In the case of `COc1cc(/C=C/c2cc(/C=C/c3ccc(O)c(OC)c3)n(C(=O)Nc3ccc(C)cc3C)n2)ccc1O`, the growth with NCI-H23 lung was -26.1% (active); in the assay with NCI-H226 lung, -3.7% (active); with NCI-H322M lung, 8.13% (active); with HOP-62 NSCLC it was -35.7% (active); in the assay on NCI-H460 lung, 1.87% (active); with HOP-92 NSCLC, -27% (active). Further, the growth is 6.31% (active) in the assay on NCI-H522 lung; -3.98% (active) in the assay with A549/ATCC NSCLC; -59.1% (active) with 786-0 renal; -65.6% (active) in the assay on COLO 205 colon; -26.6% (active) with DU-145 prostate; -7.18% (active) with K-562 leukemia. Besides, the growth in the assay with MALME-3M melanoma was -21.7% (active); with MDA-MB-231 breast, 10.2%; with RXF 393 renal, -67.3% (active); in the assay with SF-268 CNS, 3.8% (active); in the assay with SF-295 CNS, -51% (active); in the assay on SF-539 CNS it was -19.6% (active). In addition, the growth is -21.4% (active) with UACC-257 melanoma and -38.1% (active) with M14 melanoma.
